Among the data in PubChem BioAssay (NCI) are growth values, retold here.

This is part of a sample that, as a whole, favours compounds with a hit. Of some 83,000 tested, about 20% had one in any assay.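 Negative percent growth values reflect cell death: -40 means 40% of the cells present at the start died, and -100 means all died.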 A number with no mark means an inactive call. Active and inactive are the calls of the source. The calls were made as follows: active = growth percent below 10; inactive = the rest.

This experiment concerns HL-60(TB) leukemia. The experiment in a line: NCI-60 one-dose screen, 48 h (100 = growth as untreated, 0 = no growth, -100 = all killed). The note with it: 10 µM unless noted.
Turning to `COc1cc(-c2ccc3c(c2)NC(=O)/C3=C\c2ccc[nH]2)ccc1O`, the growth is -12.6% (active).

On to `Cc1ncc(C(=O)Nc2ccc(CN3CCN(C)CC3)c(C(F)(F)F)c2)cc1C#Cc1c(N)ncc2ccc(F)cc12`, for which the growth was 9.43% (active).

As for `Nc1ncnc2c1N=C(c1ccc3c(c1)OCO3)CC(c1cccc(Nc3ccnc4cc(C(F)(F)F)ccc34)c1)N2` (stereo not given), the growth was 92.9%.

With `C(=C\c1nccc2c1[nH]c1ccccc12)/c1ccccc1`, the growth is 55.5%.

Consider `COc1ccc(-c2c3c(nn2-c2ccc(N)cc2)CCc2cnoc2-3)cc1OC`, for which the growth was 93.1%.

Turning to `CC(=O)Nc1cccc(NC(C)=O)n1`, the growth is 96.5%.

As to `Cc1ccc(N=Nc2c(N)nn(-c3ccccc3)c2N)cc1`, the growth was 17.5%.

For `Cc1cc(C(=O)Nc2ccc3cc(CN4CCOCC4)ccc3n2)c(C)n1-c1ccccc1`, the growth was 14.5%.

For the compound `O=C(Nc1ncc(Cc2ccccc2)s1)c1sc2ccccc2c1Cl`, the growth was -9.41% (active).

In the case of `COc1cc(NC(C)CN(CC(C)C)C(C)C)c2ncccc2c1` (stereo not given), the growth is 101%.

For the compound `CCOC(=O)c1ccoc1`, the growth is 118%.

Regarding `O=C(Nc1cccc(Br)c1)c1cc(=O)[nH]c2ccccc12`, the growth is 108%.

On to `O=[N+]([O-])CC(c1ccccc1F)c1c[nH]c2ccccc12` (stereo not given), for which the growth was 51.1%.

As to `CCOC1=C(Cl)C(=O)C(OCC)=C(Cl)C1=O`, the growth is 52.3%.

Regarding `O=C(Nc1nc(-c2ccc(Cl)cc2)cs1)c1cc(O)c(O)c(O)c1`, the growth is 10.4%.

Regarding `Cc1ccc(C(=O)Nc2ccc(CN3CCN(C)CC3)c(C(F)(F)F)c2)cc1C#Cc1cnc(N)cc1C#N`, the growth was -53.5% (active).

Turning to `O=C(CN1CCN(c2cc3c(cc2F)c(=O)c(C(=O)O)cn3C2CC2)CC1)Nc1ccc(C(=O)/C=C/c2ccc(Cl)cc2)cc1`, the growth is 134%.

As for `Cc1nc(Cl)cc(N(c2cc(Cl)nc(C)n2)c2ncc(C(=O)Nc3c(C)cccc3Cl)s2)n1`, the growth was 81.3%.

On to `COc1ccc(-c2cc(C(=O)N=Nc3c(O)[nH]c4ccc(Br)cc34)no2)cc1`, for which the growth was 95.1%.

As to `ClC1=C(Cl)C(Cl)=C(Cl)C1=Cc1ccc(Cl)cc1`, the growth was -4.27% (active).

As to `CCOC(=O)c1csc(NC(=O)COc2cccc(/C=C3\CSc4ccccc4C3=O)c2)n1`, the growth is -77.5% (active).

For the compound `COc1cccc(-c2cc(-c3cccc(Cl)c3)c(C#N)c(=O)[nH]2)c1`, the growth is 36.2%.

Turning to `O=c1[nH]c(=O)n(C2CC(O)C(CO)O2)cc1C(F)(F)F` (stereo not given), the growth is -22.2% (active).

In the case of `O=C1c2cc3c(cc2-c2c1c1cc(Cl)c(Cl)cc1c(=O)n2CCCn1ccnc1)OCO3`, the growth was -19.4% (active).

On to `O=C(Nc1ccc(Cl)cc1)N1NC(c2ccc(Cl)cc2)C=C1c1ccccc1` (stereo not given), for which the growth is 80.3%.
